# Results reported in PubChem BioAssay AID492953 (The Scripps Research Institute Molecular Screening Center, 2010).
# The campaign covered roughly 340,000 compounds. About 4,200 (1.2%) were called active. What follows is part of a selection rich in actives, with near analogues and random picks from the rest. A number with no mark means an inactive call.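 The calls were made as follows: active = inhibition above the mean of all tested compounds plus 3 SD (cut at about 24% in these data); inactive = the rest.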
# Target: Platelet-activating factor acetylhydrolase IB subunit alpha2 (Homo sapiens) (UniProt P68402)
# Test: PAFAH1B2 enzyme inhibitors, primary screen, biochemical, fluorescence polarization, human (AID 492953);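 also: 0% = enzyme with DMSO and 100% = wells lacking PAFAH1B2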
# Settings: recombinant PAFAH1B2, FP-rhodamine activity probe, at 3.39 µM, stronger effect = higher value
# Chain of Platelet-activating factor acetylhydrolase IB subunit alpha2 (Homo sapiens) (P68402 whole entry, looked up): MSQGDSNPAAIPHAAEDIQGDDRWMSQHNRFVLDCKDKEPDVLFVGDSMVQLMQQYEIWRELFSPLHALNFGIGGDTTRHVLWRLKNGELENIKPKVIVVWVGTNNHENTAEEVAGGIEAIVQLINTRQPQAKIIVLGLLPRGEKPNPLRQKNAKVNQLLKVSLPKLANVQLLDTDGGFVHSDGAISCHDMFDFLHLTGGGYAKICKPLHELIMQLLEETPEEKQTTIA
row,SMILES,inhibition
1,O=C(CC1CCCCC1)NCc1ccccc1,2.39%
2,O=C1/C(=C\c2ccc([N+](=O)[O-])cc2)CS(=O)(=O)C/C1=C/c1ccc([N+](=O)[O-])cc1,-2.78%
3,Cc1ccc(C(=O)COC(=O)CCN2C(=O)C3C4CC(C(Br)C4Br)C3C2=O)cc1 (configuration not stated),-1.23%
4,O=[N+]([O-])c1ccc(NS(=O)(=O)c2ccccc2)c(Cl)c1,1.95%
5,O=C(Cc1ccccc1)Nc1cccc(NC(=O)c2ccccc2)c1,3.28%
6,O=C(Cc1c(O)c2ccccc2[nH]c1=O)NCc1ccccc1,2.81%
7,O=C(O)c1cc(S(=O)(=O)N(Cc2ccccc2)c2cccc(C(F)(F)F)c2)ccc1Cl,28.5% (active)
8,O=C(CCNC(=O)C1CCN(S(=O)(=O)c2ccccc2)CC1)NC1CC1,1.71%
9,CCCCC1S/C(=N/N=C/c2cccs2)NC1=O (configuration not stated),8.36%
10,O=S(=O)(Nc1ncnc2sccc12)c1cccc(F)c1,-0.25%
11,N/C(=N\OC(=O)CCc1ccccc1)c1ccc(Cl)cc1,63.8% (active)
12,Cn1cnnc1SCC(=O)NNC(=O)COc1ccc(Br)cc1,8.93%
13,Cc1ccc(-c2cc(=O)[nH]c(NCc3ccccc3)n2)cc1,24.5% (active)
14,Nc1scc(-c2ccncc2)c1Cl,89.9% (active)
15,Nc1ccc2c(c1)C(=Cc1cccnc1)c1ccccc1-2,6.17%
16,O=C(COc1ccc(Cl)cc1)NCCC1=CCCCC1,27.5% (active)
17,Cc1ccc(S(=O)(=O)NC(=O)Nc2nc(-c3ccc(F)c(F)c3)cs2)cc1,30.1% (active)
18,CC(C)(C)NC(=O)c1cccc(NC(=O)Cc2ccc(Br)cc2)c1,28.1% (active)
19,O=C(COc1cccc2c1CCNC2=O)NC1CCCCC1,-3.94%
20,CC(OC(=O)/C=C/c1ccccc1)C(=O)NC1CCCCC1C (configuration not stated),1.18%
21,CC1CC(C)CN(S(=O)(=O)c2cccc(C(=O)N3C(=O)c4cccc(N)c4C3=O)c2)C1 (configuration not stated),39.9% (active)
22,O=C(CNCc1ccc(F)cc1)Nc1ccccc1-c1ccccc1,24.4% (active)
23,O=C1CN(C(=O)COC(=O)C2CC(=O)N(Cc3ccco3)C2)c2ccccc2N1 (configuration not stated),-0.96%

row,SMILES,inhibition
1,O=C(NC1CCC(O)CC1)c1ccc(S(=O)(=O)NCc2ccco2)cc1 (configuration not stated),4.89%
2,COc1cc(C(=O)NCC(=O)NCCSc2ccc(Br)cc2)cc(OC)c1OC,18.7%
3,COc1ccc(CCNS(=O)(=O)c2cn(C)nc2C)cc1,2.66%
4,COCCNC(=O)NC(=O)COC(=O)C1(c2ccc(Cl)cc2)CC1,26.9% (active)
5,O=C(O)c1cc(S(=O)(=O)N(Cc2ccccc2)c2ccccc2)ccc1Cl,18.7%
6,O=C(Nc1ccccc1)N1CCC(C(=O)N2CCN(Cc3ccccc3)CC2)CC1,0.85%
7,COc1ccc(CCNC(=O)CN2CCC(n3nnc4cc(F)ccc43)CC2)cc1OC,4.75%
8,CC(C)Cn1cnc2c(SCc3ccc(Cl)cc3)nc(N)nc21,7.46%
9,CN(C(=O)c1ccc(NC(=O)Cc2cccc(NC(=O)C3CCN(C(=O)c4ccccc4)CC3)c2)cc1)C1CC1,4.32%
10,CC(C)COc1ccc(C(=O)OCC(=O)NCCC2=CCCCC2)cc1,2.59%
11,CC(=O)c1cccc(NC(=O)N2CCCC2C(=O)NCCc2ccccc2)c1 (configuration not stated),4.97%
12,Cn1c(=O)c(=O)n(C)c2cc(S(=O)(=O)CCC(=O)N3CCCCC3)ccc21,5.13%
13,O=C(C1CC1)N1CCN=C1SCc1ccc(Cl)cc1,10.5%
14,COc1ccccc1-c1noc(CSc2nc(C)cc(=O)[nH]2)n1,1.01%
15,CCCCN(C(=O)CSCc1ccc(C)cc1)c1c(N)n(Cc2ccccc2)c(=O)[nH]c1=O,8.05%
16,Cc1ccnc(SCC(=O)Nc2cccc(S(=O)(=O)N3CCOCC3)c2)n1,1.16%
17,O=C(CNC(=O)c1ccc(-c2ccccc2)cc1)OCc1ccc(Cl)cc1,1.38%
18,Cc1cc(OC(=O)c2ccc(OC(C)C)cc2)c([N+](=O)[O-])c(=O)[nH]1,1.4%
19,COCCSc1nnc(NC(=O)c2cc(OC)c(OC)cc2[N+](=O)[O-])s1,4.45%
20,Cc1cc(NC(=O)CSc2nc3ccccc3n2CC(C)C)no1,4.62%
21,Cc1cccc(OCCNC(=S)NC(=O)c2cccnc2)c1,-2.68%
22,CN(CCCNC(=O)CN1C(=O)CC(C)(C)S(=O)(=O)c2ccccc21)C1CCCCC1,5.24%
23,CN(C)S(=O)(=O)c1cccc(C(=O)OCC(=O)N2CCCC2=O)c1,0.79%

row,SMILES,inhibition
1,Cc1cccc(C=CC(=O)c2ccc(Cl)cc2)c1,-1.7%
2,CCc1ccc2nc3sc(C(=O)Nc4nnc(CC)s4)c(N)c3cc2c1,32.2% (active)
3,CC1CCC2CCCCC2N1C(=O)c1cc([N+](=O)[O-])cc([N+](=O)[O-])c1 (configuration not stated),24.7% (active)
4,Cc1ccc(NC(=S)NCc2ccccc2Cl)c(C)c1,-2.26%
5,CCCSc1nsc(N)n1,3.46%
6,CC(/C=C/c1ccccc1)=N\NC(=O)C1CC1(C)c1ccccc1 (configuration not stated),6%
7,CCCc1cc(=O)[nH]c(SCc2cc(=O)oc3c(C)c(C)ccc23)n1,-0.37%
8,Cc1ccc2c(O)c(Cc3ccccc3)c(=O)[nH]c2n1,0.81%
9,COc1ccc(-c2cc(=O)oc3cc(OCC(=O)N[C@@H](Cc4c[nH]c5ccccc45)C(=O)O)ccc23)cc1,4.23%
10,O=C(c1cccc(S(=O)(=O)N2CCCCCC2)c1)N1CCN(Cc2ccccc2)CC1,0.99%
11,Cc1cccc(OCCNC(=O)CSc2ccc(C(F)(F)F)cc2[N+](=O)[O-])c1,27.4% (active)
12,C=CCn1c(C(C)NC(=O)CC)nc2ccccc21 (configuration not stated),0.58%
13,CN(CC(=O)Nc1ccc(Cl)cc1)C(=O)c1ccc(COc2ccccc2)cc1,7.71%
14,Cn1cccc1C(=O)NNC(=O)COc1ccc(Br)cc1,6.31%
15,COc1ccc(C2(CNC(=O)Cc3ccc(OC)c(OC)c3)CCCC2)cc1,-0.19%
16,COc1cc(C(=O)N2C(=O)c3cccc(N)c3C2=O)cc(OC)c1OC,1.13%
17,COc1ccc(S(=O)(=O)NCCCc2ccccc2)cc1,13.7%
18,CC1(C)Cc2ccccc2/C(=C/C(=O)c2ccccc2)N1,-0.07%
19,CCOc1cc(/C=N/NC(=O)c2cccc(S(=O)(=O)N3CCOCC3)c2)ccc1OCC(=O)N(C)C,2.5%
20,COc1cccc(CC(=O)OCC(=O)NCc2ccc3c(c2)OCO3)c1,8.95%
21,CCOc1ccc(NC(=O)CSc2nc3ccccc3c(=O)n2Cc2cccs2)cc1,6.05%
22,CCc1ccc2[nH]c(=O)c(Cc3ccccc3)c(O)c2c1,24.7% (active)
23,O=C(CCNS(=O)(=O)c1ccc(Br)cc1)NCC1CCCO1 (configuration not stated),7.29%

row,SMILES,inhibition
1,COc1ccc2c(c1)c(=Cc1ccc(N(C)C)cc1)c1cc(-c3ccccc3)[n+](C)n12,-27.4%
2,Cc1ccc(NS(=O)(=O)c2cc3c(cc2C)NC(=O)CO3)cc1,6.94%
3,COc1ccccc1N1CCN(C(=O)c2ccc(Cl)c(S(=O)(=O)N3CCCC3)c2)CC1,2.58%
4,CCC(CC)COC(=O)C1=C(C)NC(=O)NC1c1ccc([N+](=O)[O-])cc1 (configuration not stated),28.2% (active)
5,O=C(CCS(=O)(=O)c1ccc(Br)cc1)NCCc1ccc(Cl)cc1,25.1% (active)
6,COc1ccc(CNC(=O)c2cc(=O)c3c(C)cc(C)cc3o2)cc1,-0.18%
7,Cc1cccc(NC(=S)NCCc2ccc(Cl)cc2)c1C,13.9%
8,COc1ccc(CCNS(=O)(=O)c2cccc([N+](=O)[O-])c2)cc1,13.1%
9,O=C(O)c1cc(S(=O)(=O)N2CCCCCC2)c(Cl)cc1Cl,24.3% (active)
10,Cc1cc(C)c(NC(=O)CN2CCOCCOCCOCCOCC2)c(C)c1,0.53%
11,CN(C)c1nc(N)nc(CSc2nnnn2-c2cccc3ccccc23)n1,1.2%
12,N/C(=N\OC(=O)CCc1ccccc1)c1cccnc1,1.52%
13,COc1ccc(Cl)cc1C=CC=Nc1ccc(S(N)(=O)=O)cc1,-2.05%
14,Cc1c(C)c2c(OCC(=O)NCCCO)cc3c(c2oc1=O)CCC(C)(C)O3,9.23%
15,COc1ccc(/C=N/N(C)C2=NS(=O)(=O)c3ccccc32)cc1OC,12%
16,O=C(O)CCCCCCCCCC[n+]1ccccc1,1.11%
17,Cc1ccc(C2CC(c3cccc(Br)c3)n3nc(N)nc3N2)cc1 (configuration not stated),0.4%
18,CCCc1cc(=O)[nH]c(SCc2ccc(C#N)cc2)n1,25.2% (active)
19,CC1(c2ccccc2)CC(C)(C)N(C(=O)c2cc([N+](=O)[O-])cc([N+](=O)[O-])c2)c2ccccc21 (configuration not stated),-0.31%
20,CC1CCN(C(=S)c2cccc([N+](=O)[O-])c2)CC1,19.4%
21,CCc1ccccc1NC(=O)Cc1cn(C)c2ccccc12,4.1%
22,Cc1ccc(N(CCC(=O)O)S(=O)(=O)c2cccc(C(F)(F)F)c2)cc1,19.6%
23,COc1ccc(-c2c(C)cc3oc(=O)cc(-c4ccccc4)c3c2C)cc1C=O,-1.53%
